# Experimental data published in PubChem BioAssay (NCI).
# The panel holds about 83,000 compounds, 20% with a hit somewhere; the sample as a whole holds those more often.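 In brief: 96-well plates, 48 h treatment, single concentration, percent growth endpoint.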 Calls of active or inactive are those of the source.
# Test system: HCC-2998 colon
# Experiment: NCI-60 one-dose screen, 48 h (100 = growth as untreated, 0 = no growth, -100 = all killed)
# Details: 10 µM
# Procedure: Growth inhibition of the HCC-2998 human tumor cell line is measured as a screen for anti-cancer activity. Cells are grown in 96 well plates and exposed to the test compound for 48 hours. Compounds are tested at a single concentration, which is 10^-5 M for most compounds. The reported endpoint is percent growth (GI% or GIPRCNT), where numbers from 0 - 100% represent growth inhibition, and numbers from -100% - 0 represent cell death. For example, a value of 40 represents 60% growth inhibition. A value of 0 means no net growth occurred over the course of the experiment. A value of -40 indicates 40% of cells at the beginning of the experiment died by the end of the experiment. A value of -100 means all cells are dead at the end of the experiment.
# NCI-60 Human Tumor Cell Lines Screen was performed using the standard one-dose NCI protocol, which is described in more detail at https://dtp.cancer.gov/discovery_development/nci-60/default.htm.
# Compounds with GIPRCNT values below 10 were considered active. Activity score was based on GIPRCNT using the following formula: […]
# Score is 0 for GIPRCNT values of 100 or above, 50 for GIPRCNT values of 0, and 100 for GIPRCNT values of -100.
row,SMILES,growth
1,COc1cc(-c2nc(C(=O)Nc3ccc(C)cc3)nn2-c2ccc(F)c(F)c2)cc(OC)c1OC,86.6% (inactive)
2,COc1cnc2c(c1)C(=O)c1c-2n(CCCN2CCOCC2)c(=O)c2cc(Cl)ccc12,53.6% (inactive)
3,COc1ccc(C2CC(=O)c3c(O)c(OC)c(OC)c(OC)c3O2)c(O)c1 (stereo not given),15.9% (inactive)
4,COc1ccc2nc3cc(Cl)ccc3c(Nc3ccc(N(C)C)cc3)c2c1,91.9% (inactive)
5,O=c1[nH]ccc2c(S(=O)(=O)N3CCCNCC3)cccc12,92.2% (inactive)
6,CC(N)C(Cc1ccc(Cl)cc1)c1ccc(Cl)cc1 (stereo not given),-6.15% (active)
7,Cc1ccc(-c2nc3ccc(Cl)cn3c2NC2CCCCC2)o1,102% (inactive)
8,CCCCCCCC(=O)SCC/C=C/[C@@H]1CC(=O)NCc2cccc(n2)C2=N[C@@](C)(CS2)C(=O)N[C@@H](C(C)C)C(=O)N1,12.6% (inactive)
9,COc1ccc(-c2ccc3c(N4CCOC[C@@H]4C)nc(N4CCOC[C@@H]4C)nc3n2)cc1CO,10.3% (inactive)
10,CCCCCCC1(/C=N/NC(N)=O)NC(=O)NC1=O (stereo not given),94.5% (inactive)
11,CC[C@H](CO)Nc1nc(NCc2ccccc2)c2ncn(C(C)C)c2n1,74.5% (inactive)
12,COCCN1CCN(Cc2ccc(-c3n[nH]c4c3C(=O)c3c(NC(=O)NN5CCOCC5)cccc3-4)cc2)CC1,-35.8% (active)
13,[2H]C1([2H])[C@H](C)O[C@H](C)C([2H])([2H])N1c1ccc(NC(=O)c2cccc(-c3ccc(OC(F)(F)F)cc3)c2C)cn1,82.4% (inactive)
14,CCN1/C(=C/C=C/c2n(-c3ccccc3)c3ccc(-c4nc5ccccc5s4)cc3[n+]2CC)N(c2ccccc2)c2ccc(-c3nc4ccccc4s3)cc21,33.3% (inactive)
15,CO[C@H](C(=O)N[C@@H](CCCCNC(=O)OCc1ccccc1)C(=O)OC(C)(C)C)[C@@H]1Cc2cc3cc(OC4CC(OC5CC(O)C(O)C(C)O5)C(O)C(C)O4)c(C)c(O)c3c(O)c2C(=O)[C@H]1OC1CC(OC2CC(OC3CC(C)(O)C(O)C(C)O3)C(O)C(C)O2)C(O)C(C)O1 (stereo not given in full),-5.55% (active)
16,CCN(CC)CCOc1ccc(/C(=C(\C)c2ccc(Cl)cc2)c2ccc(Cl)cc2)cc1,93.6% (inactive)
17,Cn1ncc(Cl)c1-c1cc(C(=O)N[C@H](CN)Cc2ccc(F)c(F)c2)oc1Cl,-89.9% (active)
18,Cc1cc(Nc2cc(N3CCN(C)CC3)nc(/C=C/c3ccccc3)n2)n[nH]1,-61.5% (active)
19,C[C@@H](Oc1cc(-n2cnc3ccc(CN4CCN(C)CC4)cc32)sc1C(N)=O)c1ccccc1C(F)(F)F,14.1% (inactive)
20,C#Cc1cccc(Nc2ncnc3cc4c(cc23)OCCOCCOCCO4)c1,97.9% (inactive)

row,SMILES,growth
1,Cc1ccc(C(=O)Nc2ccc(CN3CCN(C)CC3)c(C(F)(F)F)c2)cc1C#Cc1cnc2cccnn12,-91.8% (active)
2,CC(C)[C@@H](C)/C=C/[C@@H](C)[C@H]1CCC2=C3C=CC4=CC(=O)CC[C@]4(C)[C@H]3CC[C@@]21C,112% (inactive)
3,CCCCCCCC12Cc3ccccc3C1=Nc1c(c3ccccc3n1C)C2=O (stereo not given),96.3% (inactive)
4,CS(=O)(=O)CCNCc1ccc(-c2ccc3ncnc(Nc4ccc(OCc5cccc(F)c5)c(Cl)c4)c3c2)o1,-83.6% (active)
5,Cc1c(Cn2c(C)nc3c(C(=O)O)cc(N4CCOCC4)cc32)cccc1C(F)(F)F,103% (inactive)
6,CN[C@@H]1C[C@H]2O[C@@](C)([C@@H]1OC)n1c3ccccc3c3c4c(c5c6ccccc6n2c5c31)C(=O)N[C@H]4O,-74.5% (active)
7,Cc1c(CN2CCN(C(=O)[C@H](C)O)CC2)sc2c(N3CCOCC3)nc(-c3cnc(N)nc3)nc12,0.359% (active)
8,NC[C@@](O)(c1ccc(Cl)cc1)c1ccc(-c2cn[nH]c2)cc1,12.7% (inactive)
9,Cc1cc(N(CCNc2ccnc3cc(Cl)ccc23)Cc2cccs2)nc(Cl)n1,-14.3% (active)
10,COC(=O)[C@H](Cc1ccc(O)cc1)NC(=O)[C@@H](OC)[C@@H]1Cc2cc3cc(OC4CC(OC5CC(O)C(O)C(C)O5)C(O)C(C)O4)c(C)c(O)c3c(O)c2C(=O)[C@H]1OC1CC(OC2CC(OC3CC(C)(O)C(O)C(C)O3)C(O)C(C)O2)C(O)C(C)O1 (stereo not given in full),-67% (active)
11,CCOc1cccc(/C=N/NC(=O)c2ccccc2Nc2ccnc(C(F)(F)F)c2)c1O,48.6% (inactive)
12,CN1CCN(c2ccc(OC(F)(F)F)c(Nc3ncc4c(n3)-c3c(c(C(N)=O)nn3CCO)CC4)c2)CC1,17% (inactive)
13,Cc1nc(NC(=O)N2CCC[C@H]2C(N)=O)sc1-c1ccnc(C(C)(C)C(F)(F)F)c1,48.6% (inactive)
14,COc1cc2c(cc1OCCCN1Cc3ccc(OCCCCC(=O)N4CCC(CCN5CCCC5)CC4)cc3C1)N=C(N)C21CCCC1,101% (inactive)
15,COc1ccc(-c2ccc3ncc4c(c3c2)n(-c2ccc(N3CCNCC3)c(C(F)(F)F)c2)c(=O)n4C)cn1,-93.2% (active)
16,O=C(Nc1cccc(Cl)c1)Nc1ncc(CCNc2ncnc3ccsc23)s1,80.1% (inactive)
17,Cc1cc(NCC(=O)Nc2ccc(-c3nc4ccccc4s3)cc2)no1,99.2% (inactive)
18,COC(=O)[C@]12CC[C@@H](C)[C@H](C)[C@@H]1C1=CC[C@@H]3[C@@]4(C)C(C#N)=CC(C)=C4CC[C@@]3(C)[C@]1(C)CC2,80% (inactive)
19,CSC1=C(N)C(=O)c2[nH]cc(CO)c2C1=N,-94.1% (active)
20,COc1ccc(S(=O)(=O)N(C(C)=O)c2ccccc2/C=C/c2cc[n+]([O-])cc2)cc1,8.66% (active)
